# In PubChem BioAssay:
# Active and inactive are the calls of the source.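 How the source made its calls, unless noted: active means fluorescence slope higher than the sample average by over 3 SD (cut at about -0.22 in these data, passing the limit was not always enough); inactive means the rest.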
# What was measured:
# [1] = inhibitors of TNFa-induced NFkB p65 translocation, primary screen, imaging, HUVEC, MLSMR starter and 10KST1 sets (AID 438;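 active means inhibition above 20% together with a positive visual image hit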;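 further: compound added about 3h40 before a 20 min TNFalpha stimulation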;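 on inhibition: signal is the nuclear over cytoplasmic p65 intensity ratio per well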); conditions: HUVEC TNFa-induced p65 nuclear translocation; cell count: measured here: nuclei count (cytotoxicity indicator), at 2.08 µM; inhibition: at 2 µM, stronger effect = higher value, 0% TNFa-plus-vehicle, 100% no-TNFa wells
# [2] = reduction of polyQ htt aggregates in cells – imaging, exon1htt(103Q)mCFP cells, high-content imaging, primary screen (AID 483;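 active means visual image review flags a hit and inhibition of aggregation exceeds 20%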;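 further: compound exposure lasted 3 days before fixation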;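 on nuclei count: percent of the per-plate median nuclei count of sample wells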); conditions: exon1htt(103Q)mCFP cell line, aggregate imaging, at 2 µM; inhibition of aggregation: stronger effect = higher value; nuclei count: measured here: cell count, toxicity
# [3] = endothelial E-selectin expression blockers – imaging, HUVEC, immunofluorescence, MLSMR starter and 10KST1 sets, primary screen (AID 487;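 active means visually confirmed hit in the image check and inhibition above 20%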;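 on inhibition: signal is fraction of cell area covered by stained E-selectin grains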;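 on nuclei count: 100% = median nuclei count of all wells on the same plate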); conditions: HUVEC TNFalpha-induced E-selectin immunofluorescence imaging, at 2 µM; inhibition: stronger effect = higher value; nuclei count: measured here: cell number, toxicity
# [4] = biological target: Voltage-gated potassium channel subunit beta-2 (Rattus norvegicus) (UniProt P62483); experiment: inhibitors of rat Kvbeta2 reductase activity – biochemical, NADPH fluorescence, primary screen (AID 622); conditions: recombinant KvBeta, 4-cyanobenzaldehyde reduction, at 10 µM, stronger effect = higher value;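 further: slope of raw intensity against log time taken from 70 to 1610 s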
# [5] = biological target: Voltage-gated potassium channel subunit beta-2 (Rattus norvegicus) (UniProt P62483); experiment: enhancers of rat Kvbeta2 NADPH turnover – biochemical, NADPH fluorescence, primary screen (AID 623;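 active means NADPH fluorescence slope more negative than the mean of all samples by about 3 SD, 99.7% confidence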;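 further: fluorescence intensity change per second fitted from 20 to 320 s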); conditions: Recombinant KvBeta, NADPH fluorescence decrease slope, 10 min; at 10 µM; stronger effect = lower value
# [6] = biological target: Alpha-2C adrenergic receptor (Homo sapiens) (UniProt P18825); experiment: compounds altering alpha2C-coupled GIRK flux – cell-based, HEK293 alpha2C/GIRK1/2, thallium flux, primary screen (AID 624;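 active means fluorescence slope after compound addition differing from the mean of all screened samples at 99.7% confidence, in either direction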;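 further: slope of fluorescence ratio to pre-addition baseline per second over 15 to 24 s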); conditions: thallium flux BTC fluorescence, at 10 µM, actives lie on both sides
# [7] = blockers of RIG-like receptor reporter activation – cell-based, Sendai virus stimulus, luciferase, 10K MLSCN set, TLR/RLR signaling modifier project, primary screen (AID 602276;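 active means inhibition at or above 50% at 10 µM; inactive means inhibition below 50%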;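 further: firefly luciferase from ISG56 promoter only with Renilla not read in this screen; 0% = Sendai virus plus DMSO and 100% = medium plus DMSO without virus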); conditions: HEK293 RL24 IRF3 luciferase reporter, at 10 µM, stronger effect = higher value
# [8] = TLR3 IRF3 reporter activation blockers – cell-based, poly I:C stimulus, luciferase, 10K MLSCN set, primary screen (AID 602277;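 active means inhibition of the reporter signal at or above 50%; inactive means inhibition below 50%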); conditions: HEK293-TLR3 RL24 IRF3 luciferase reporter, at 10 µM, stronger effect = higher value
# Chain of Alpha-2C adrenergic receptor (Homo sapiens) (P18825 whole entry, looked up): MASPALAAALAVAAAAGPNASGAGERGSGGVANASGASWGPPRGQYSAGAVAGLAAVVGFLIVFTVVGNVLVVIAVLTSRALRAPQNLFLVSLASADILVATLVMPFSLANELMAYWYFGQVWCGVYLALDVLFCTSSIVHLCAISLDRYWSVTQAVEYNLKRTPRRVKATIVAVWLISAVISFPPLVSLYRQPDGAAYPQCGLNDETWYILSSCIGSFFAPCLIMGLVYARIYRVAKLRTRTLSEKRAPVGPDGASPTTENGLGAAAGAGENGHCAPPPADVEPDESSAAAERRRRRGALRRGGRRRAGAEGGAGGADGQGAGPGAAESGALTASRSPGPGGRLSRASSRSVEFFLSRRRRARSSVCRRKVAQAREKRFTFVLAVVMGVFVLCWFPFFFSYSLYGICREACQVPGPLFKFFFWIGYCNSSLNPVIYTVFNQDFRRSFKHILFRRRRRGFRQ
# Chain of Voltage-gated potassium channel subunit beta-2 (Rattus norvegicus) (P62483 whole entry, looked up): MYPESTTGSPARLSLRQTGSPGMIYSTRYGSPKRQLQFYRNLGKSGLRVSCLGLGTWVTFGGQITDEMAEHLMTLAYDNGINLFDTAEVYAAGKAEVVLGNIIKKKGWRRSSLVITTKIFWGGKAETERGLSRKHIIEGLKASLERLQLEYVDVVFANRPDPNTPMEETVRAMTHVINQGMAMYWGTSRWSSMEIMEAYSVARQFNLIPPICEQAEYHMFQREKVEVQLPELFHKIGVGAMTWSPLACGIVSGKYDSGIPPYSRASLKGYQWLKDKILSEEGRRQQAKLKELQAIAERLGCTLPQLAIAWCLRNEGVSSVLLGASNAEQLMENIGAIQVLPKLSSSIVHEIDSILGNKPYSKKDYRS
compound,measurement,setting,value
COc1ccc(C2N(C(=O)c3ccccc3)CCN2C(=O)c2ccccc2)cc1,cell count,[1],488
same,inhibition,[1],-13.6% (inactive)
same,inhibition of aggregation,[2],-2.8% (inactive)
same,nuclei count,[2],71.9%
same,inhibition,[3],-13.7% (inactive)
same,nuclei count,[3],92.4%
same,fluorescence slope,[4],-0.427 (inactive)
same,NADPH fluorescence slope,[5],-7.3e-05 (inactive)
same,slope,[6],0.00622 (inactive)
same,inhibition,[7],7.08% (inactive)
same,inhibition,[8],24.3% (inactive)
CCN1C(=O)CC(N2CCC(Nc3ccc(F)cc3)CC2)C1=O (centres undefined),cell count,[1],559
same,inhibition,[1],-9.7% (inactive)
same,inhibition of aggregation,[2],6.4% (inactive)
same,nuclei count,[2],57.1%
same,inhibition,[3],-72% (inactive)
same,nuclei count,[3],94.1%
same,fluorescence slope,[4],-0.541 (inactive)
same,NADPH fluorescence slope,[5],6.8e-06 (inactive)
same,slope,[6],0.00599 (inactive)
same,inhibition,[7],-4.21% (inactive)
same,inhibition,[8],-6.01% (inactive)
Cc1ccccc1-n1c(=O)cc(N2CCN(C(=O)c3ccco3)CC2)[nH]c1=O,cell count,[1],543
same,inhibition,[1],12.5% (inactive)
same,inhibition of aggregation,[2],6.9% (inactive)
same,nuclei count,[2],116%
same,inhibition,[3],-8.4% (inactive)
same,nuclei count,[3],99.7%
same,fluorescence slope,[4],-0.598 (inactive)
same,NADPH fluorescence slope,[5],1.7e-05 (inactive)
same,slope,[6],0.00562 (inactive)
same,inhibition,[7],13.5% (inactive)
same,inhibition,[8],12.4% (inactive)
CC(C)N1C(=O)C2C(C(=O)NC3CCCCC3)C3C=CC2(O3)C1C(=O)NC1CCCC1 (centres undefined),cell count,[1],371
same,inhibition,[1],4.3% (inactive)
same,inhibition of aggregation,[2],23% (inactive)
same,nuclei count,[2],101%
same,inhibition,[3],-58.1% (inactive)
same,nuclei count,[3],101%
same,fluorescence slope,[4],-0.366 (inactive)
same,NADPH fluorescence slope,[5],3.1e-05 (inactive)
same,slope,[6],0.00675 (inactive)
same,inhibition,[7],8.4% (inactive)
same,inhibition,[8],18.1% (inactive)
C=CCOc1ccc(/C=N/n2cncn2)cc1OC,cell count,[1],517
same,inhibition,[1],-8.8% (inactive)
same,inhibition of aggregation,[2],23.9% (inactive)
same,nuclei count,[2],76.3%
same,inhibition,[3],-39.8% (inactive)
same,nuclei count,[3],81.6%
same,fluorescence slope,[4],-0.58 (inactive)
same,NADPH fluorescence slope,[5],2.1e-05 (inactive)
same,slope,[6],0.00496 (inactive)
same,inhibition,[7],-10.2% (inactive)
same,inhibition,[8],5.53% (inactive)
Cc1ccc(-c2noc(-c3ccccc3C(=O)NCC3CCCO3)n2)cc1 (centres undefined),cell count,[1],763
same,inhibition,[1],2% (inactive)
same,inhibition of aggregation,[2],-9% (inactive)
same,nuclei count,[2],110%
same,inhibition,[3],8.3% (inactive)
same,nuclei count,[3],106%
same,fluorescence slope,[4],-0.442 (inactive)
same,NADPH fluorescence slope,[5],5.9e-05 (inactive)
same,slope,[6],0.00648 (inactive)
same,inhibition,[7],-20% (inactive)
same,inhibition,[8],-30.1% (inactive)
C[C@H](NC(=O)NCc1cccs1)C(=O)O,cell count,[1],378
same,inhibition,[1],4.3% (inactive)
same,inhibition of aggregation,[2],-9.8% (inactive)
same,nuclei count,[2],102%
same,inhibition,[3],-52.5% (inactive)
same,nuclei count,[3],72.1%
same,fluorescence slope,[4],-0.576 (inactive)
same,NADPH fluorescence slope,[5],-5.7e-05 (inactive)
same,slope,[6],0.00368 (inactive)
same,inhibition,[7],5.25% (inactive)
same,inhibition,[8],4.63% (inactive)
O=C(Nc1nc(-c2ccc(S(=O)(=O)N3CCCC3)cc2)cs1)C1COc2ccccc2O1 (centres undefined),cell count,[1],731
same,inhibition,[1],3.6% (inactive)
same,inhibition of aggregation,[2],-24.6% (inactive)
same,nuclei count,[2],91.5%
same,inhibition,[3],24% (inactive)
same,nuclei count,[3],81.4%
same,fluorescence slope,[4],-0.413 (inactive)
same,NADPH fluorescence slope,[5],-2.5e-05 (inactive)
same,slope,[6],0.00956 (active)
same,inhibition,[7],7.86% (inactive)
same,inhibition,[8],2.65% (inactive)
COc1ccc(CCNC(=O)CCN2C(=O)C3CC=CCC3C2=O)cc1OC (centres undefined),cell count,[1],308
same,inhibition,[1],-1.1% (inactive)
same,inhibition of aggregation,[2],-8.1% (inactive)
same,nuclei count,[2],83.4%
same,inhibition,[3],-53.4% (inactive)
same,nuclei count,[3],103%
same,fluorescence slope,[4],-0.605 (inactive)
same,NADPH fluorescence slope,[5],-1.9e-06 (inactive)
same,slope,[6],0.00675 (inactive)
same,inhibition,[7],3.55% (inactive)
same,inhibition,[8],-2.15% (inactive)
O=C1OC2(c3ccccc3)C3CCCC2C13,cell count,[1],340
same,inhibition,[1],-1.1% (inactive)
same,inhibition of aggregation,[2],7.7% (inactive)
same,nuclei count,[2],94.1%
same,inhibition,[3],5.3% (inactive)
same,nuclei count,[3],107%
same,fluorescence slope,[4],-0.548 (inactive)
same,NADPH fluorescence slope,[5],-7.3e-05 (inactive)
same,slope,[6],0.00538 (inactive)
same,inhibition,[7],16% (inactive)
same,inhibition,[8],15.6% (inactive)
CCOC(=O)c1cc2c(=O)n3ccccc3nc2n(Cc2ccccc2)c1=N,cell count,[1],913
same,inhibition,[1],11.3% (inactive)
same,inhibition of aggregation,[2],19.9% (inactive)
same,nuclei count,[2],102%
same,inhibition,[3],-109% (inactive)
same,nuclei count,[3],117%
same,fluorescence slope,[4],-0.364 (inactive)
same,NADPH fluorescence slope,[5],-2.8e-05 (inactive)
same,slope,[6],0.00332 (inactive)
same,inhibition,[7],6.32% (inactive)
same,inhibition,[8],33.2% (inactive)
Cc1cc(C)nc(SCc2csc(N)n2)n1,cell count,[1],338
same,inhibition,[1],-3.6% (inactive)
same,inhibition of aggregation,[2],-3.1% (inactive)
same,nuclei count,[2],81.8%
same,inhibition,[3],-56.8% (inactive)
same,nuclei count,[3],100%
same,fluorescence slope,[4],-0.347 (inactive)
same,NADPH fluorescence slope,[5],-4.2e-05 (inactive)
same,slope,[6],0.00565 (inactive)
same,inhibition,[7],-0.264% (inactive)
same,inhibition,[8],-2.76% (inactive)
O=C(CC(C(=O)N1CCc2ccccc21)n1ccnc1)NCc1cccnc1 (centres undefined),cell count,[1],655
same,inhibition,[1],-2.2% (inactive)
same,inhibition of aggregation,[2],23.5% (inactive)
same,nuclei count,[2],122%
same,inhibition,[3],-67% (inactive)
same,nuclei count,[3],119%
same,fluorescence slope,[4],-0.446 (inactive)
same,NADPH fluorescence slope,[5],9.2e-07 (inactive)
same,slope,[6],0.00564 (inactive)
same,inhibition,[7],10.8% (inactive)
same,inhibition,[8],20.7% (inactive)
CC1CCN(Cc2ccc(-c3nn[nH]n3)cc2)CC1,cell count,[1],582
same,inhibition,[1],-2.9% (inactive)
same,inhibition of aggregation,[2],17.9% (inactive)
same,nuclei count,[2],96.8%
same,inhibition,[3],-29.4% (inactive)
same,nuclei count,[3],90.6%
same,fluorescence slope,[4],-0.659 (inactive)
same,NADPH fluorescence slope,[5],2.2e-05 (inactive)
same,slope,[6],0.00582 (inactive)
same,inhibition,[7],15.7% (inactive)
same,inhibition,[8],27.1% (inactive)
